# Data reported in PubChem BioAssay (NCI).
# Compounds without any hit were thinned out: in the full panel of roughly 83,000, 20% have a hit.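 Each cell line was grown in a 96-well plate and treated with one concentration of compound for 48 hours. Values below 10 were considered active.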 A number with no mark means an inactive call. Active and inactive are the calls of the source.
# Key:
# Test in all cases: NCI-60 one-dose screen, 48 h (100 = growth as untreated, 0 = no growth, -100 = all killed)
# Settings in all cases: 10 µM
# SK-MEL-2 melanoma = system: SK-MEL-2 melanoma
# EKVX NSCLC = system: EKVX NSCLC
# SN12C renal = system: SN12C renal
# UO-31 renal = system: UO-31 renal
# TK-10 renal = system: TK-10 renal
# ACHN renal = system: ACHN renal
# CAKI-1 renal = system: CAKI-1 renal
# A498 renal = system: A498 renal
# CCRF-CEM leukemia = system: CCRF-CEM leukemia
# MOLT-4 leukemia = system: MOLT-4 leukemia
Structure (SMILES),growth (SK-MEL-2 melanoma),growth (EKVX NSCLC) [%],growth (SN12C renal),growth (UO-31 renal),growth (TK-10 renal),growth (ACHN renal),growth (CAKI-1 renal),growth (A498 renal),growth (CCRF-CEM leukemia),growth (MOLT-4 leukemia)
COc1cc(NS(C)(=O)=O)ccc1Nc1c2ccc(Cl)cc2nc2c(OC)cccc12,-45.2% (active),70.4,-10.7% (active),5.23% (active),-55.3% (active),-46.4% (active),-37% (active),-8.95% (active),2.75% (active),-2.38% (active)
CCSc1nc2c([nH]1)c(=O)n(C)c(=S)n2C,111%,95.5,107%,98.2%,101%,102%,100%,108%,100%,108%
Nc1c(C(=O)Nc2ccccc2F)sc2nc3c(cc12)C(=O)CCC3,42.6%,56.3,49.8%,76%,59.7%,65.4%,4.36% (active),-1.01% (active),26.8%,73.6%
O=C(NNc1nc(N2CCCC2)nc(N2CCCC2)n1)c1ccccc1,101%,102,100%,81.7%,114%,102%,116%,102%,103%,68.4%
COc1ccc(Cn2cc3c(c2-c2cc(OC)c(OC)c(OC)c2)CCc2cnoc2-3)cc1N,37.1%,27.4,27.6%,40.4%,75.6%,38.8%,6.52% (active),25%,23.7%,24.6%
COc1ccc(C2=Cc3ccc(OC(C)=O)cc3OC2)cc1,97.5%,66.2,87.2%,49.1%,102%,80.8%,88.2%,82.2%,70.8%,44.5%
Cc1ccc(S(=O)(=O)Oc2ccccc2-c2ccccc2)cc1,28.8%,46,39.2%,22.5%,45.5%,44.2%,14%,6.79% (active),18%,20.7%
CCOC(=O)c1c(O)c2cc(-c3ccccc3)nc(OCC)c2c(=O)n1C,87.9%,96,98.7%,79.6%,123%,98.3%,97.3%,90.3%,56%,107%
O=C(NNC(=O)c1ccncc1)Nc1ccc([N+](=O)[O-])cc1,95.8%,91.6,114%,89.6%,106%,101%,96.5%,115%,107%,81.2%
COc1ccc(/C=C(\c2cc(OC)c(OC)c(OC)c2)c2nnc(-c3cccs3)o2)cc1,81.9%,78.6,84.6%,89.3%,75.5%,75.3%,66.3%,71.4%,–,87.6%
C[C@]12CC[C@H]3[C@@H](CCC4=CC(=O)CC[C@@]43C)[C@@H]1CC[C@@H]2c1csc(N)n1,62.9%,23.6,71.8%,44%,87.3%,77.2%,47.3%,84.3%,42.1%,27.7%
O=[N+]([O-])c1ccc2c(c1)Cc1cc(I)ccc1-2,109%,84.6,107%,91.9%,118%,110%,102%,102%,96.8%,91.8%
CCOC(=O)c1cc2c(n1Cc1cc(OC)cc(OC)c1)-c1oncc1CC2,26.7%,34.5,40.9%,19.4%,53.2%,47.1%,29.2%,–,13.2%,23.6%
O=[N+]([O-])c1ccc(S(=O)(=O)OCCCCOS(=O)(=O)c2ccc([N+](=O)[O-])cc2)cc1,115%,95.8,97%,90.1%,113%,110%,97.9%,104%,–,94.7%
